Assay outcomes deposited in PubChem BioAssay by National Center for Advancing Translational Sciences (NCATS).
RORg inh: blocks mouse ROR gamma transcriptional activity; P51450; Drosophila S2 Gal4-RORgamma UAS-luciferase reporter, 20 h; Potency, µM (top dose mostly 53.6 µM), inactives show at the highest dose activity change, negative = inhibition, hits mostly inhibitors; 310,000 tested, 5.4% active; AID 2551; also: nearly all actives have a fitted effect of over 60% in size
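A Gal4/UAS one-hybrid system in insect cells: metallothionein-promoter Gal4–ROR gamma fusion plus Photinus luciferase reporter. Copper sulfate 700 uM final, 20 hr ambient incubation, luminescent detection after 10 min with reagent.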
VP16 counter: Gal4-VP16 reporter inhibition counter-screen; Drosophila S2 Gal4-VP16 UAS-luciferase, luminescence, 20 h; AID 2546; Potency, µM (titrated, usually from 53.6 µM), without a hit: at the top dose activity, negative = inhibition, actives largely listed as inhibitors; 310,000 tested, 3.5% active;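 also: Gal4-VP16 expression switched on by copper sulfate through the metallothionein promoter; nearly all actives have a fitted effect of over 50% in size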
DT40 TDP1 CPT: DT40-hTDP1 cell growth loss with CPT; Potency, µM (highest dose often 46.2 µM), for the others: top-dose activity change, negative = growth inhibition, actives largely listed as inhibitors; AID 686979; chicken DT40 Tdp1-/-;hTDP1 cells + 20 nM CPT, ATP luminescence, 48 h; 420,000 tested, 12% active; also: nearly all actives have a fitted effect of over 55% in size
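Chicken DT40 Tdp1-/- cells stably complemented with human TDP1 were seeded at 400 cells/well in medium containing 20 nM camptothecin, exposed to pin-transferred compounds, and grown at 37 °C for at least 48 hr. Viability was read as ATP luminescence.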
TDP1 block: blocks human tyrosyl-DNA phosphodiesterase 1; Q9NUW8; recombinant TDP1, AlphaScreen DNA substrate cleavage; Potency, µM (doses to about 130 µM), inactives show at the top dose activity change, negative = inhibition, actives largely listed as inhibitors; 350,000 tested, 0.28% active; also: nearly all actives have a fitted effect of over 40% in size
Target sequence (Q9NUW8 whole entry, looked up): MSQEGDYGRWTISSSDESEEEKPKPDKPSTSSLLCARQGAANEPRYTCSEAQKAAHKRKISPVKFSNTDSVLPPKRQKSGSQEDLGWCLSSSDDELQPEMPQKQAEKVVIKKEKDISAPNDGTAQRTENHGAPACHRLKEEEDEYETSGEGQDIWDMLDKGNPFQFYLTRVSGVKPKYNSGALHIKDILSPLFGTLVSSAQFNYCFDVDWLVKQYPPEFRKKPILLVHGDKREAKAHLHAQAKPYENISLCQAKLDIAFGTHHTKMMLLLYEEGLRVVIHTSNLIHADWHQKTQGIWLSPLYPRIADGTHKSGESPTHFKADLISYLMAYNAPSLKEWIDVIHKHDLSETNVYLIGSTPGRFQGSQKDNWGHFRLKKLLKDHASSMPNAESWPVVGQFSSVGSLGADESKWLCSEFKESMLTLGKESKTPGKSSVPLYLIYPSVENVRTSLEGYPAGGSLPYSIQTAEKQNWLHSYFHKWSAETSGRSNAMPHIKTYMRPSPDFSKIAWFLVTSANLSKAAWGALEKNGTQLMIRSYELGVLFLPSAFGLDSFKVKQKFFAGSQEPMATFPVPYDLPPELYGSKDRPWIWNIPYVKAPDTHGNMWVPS
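AlphaScreen read-out: signal falls as enzyme removes the 3' tyrosine-FITC from a 5'-biotinylated DNA oligo (15 nM, 5 min, RT). Enzyme was E. coli-made recombinant Tdp1 at 1 nM, exposed to compound for 15 min beforehand; beads 10 ug/ml, 10 min.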
TDP1 cell noCPT: qHTS for Inhibitors of human tyrosyl-DNA phosphodiesterase 1 (TDP1): qHTS in cells in absence of CPT; DT40 Tdp1-/- hTDP1 cells, no CPT, ATP luminescence, 48 h; Potency, µM (series often up to 46.2 µM), inactives show top-dose activity change, negative = growth inhibition, most hits filed as inhibitors; 420,000 tested, 15% active; also: nearly all actives have a fitted effect of over 55% in size
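Growth of hTDP1-complemented DT40 Tdp1-knockout cells is measured by ATP luminescence after at least 48 hr compound exposure at 37 °C, with DMSO substituting for the 20 nM CPT used in the parallel screen.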
* hit, by the source's call; [ ] = another dose, or the depositor's remark. This is a sample that favours compounds with a hit; in the whole collection about 19% have one here. Calls follow the shape of the dose curve; as a rule, active = well fitted curve in the direction sought with a large enough effect; inconclusive = small, poorly fitted or top-dose-only effect, or another doubt; inactive = no such curve, though single readings can be large; an effect the other way counts as inactive or inconclusive. % is scaled to controls: 0 for no effect and ±100 for the full control effect; potency is read from the fitted curve at half-maximal effect.

Results for CC(C)(C)c1ccc(C(=O)N2CCC2(C)C(=O)Nc2cnc3ccccc3c2)cc1 (centres undefined) ?
DT40 TDP1 CPT: 23µM*; TDP1 cell noCPT: 26µM*

Results for CCC(CO)Oc1cc(NCc2cccc(OC)c2)c2ncn(C(C)C)c2c1 (centres undefined) ?
DT40 TDP1 CPT: 21µM*; TDP1 block: 7%; TDP1 cell noCPT: inconclusive

How did COC(=O)c1cccc(CN2C(=O)SC(Nc3ccc(Cl)cc3)C2=O)c1 (centres undefined) do in these assays?
DT40 TDP1 CPT: inconclusive; TDP1 block: -3%; TDP1 cell noCPT: -18%

What do the screens show for `O=C(Nc1ccc(N2CCN(C(=O)c3ccccc3)CC2)cc1)c1ccc2c(c1)OCO2`?
RORg inh: 27%; VP16 counter: 3%; DT40 TDP1 CPT: 15µM*; TDP1 block: 2%; TDP1 cell noCPT: 18µM*

How did CCc1ccc(-c2csc(NC(=O)C3=COCCO3)n2)cc1 do in these assays?
DT40 TDP1 CPT: 12µM*; TDP1 block: 3%; TDP1 cell noCPT: inconclusive

Results for C[C@@H]1CNC(=O)c2c(C(=O)NCc3ccc(CNC(=O)OC(C)(C)C)cc3)ncn21 ?
DT40 TDP1 CPT: inconclusive; TDP1 cell noCPT: 21µM*

How did O=C1CC2(CCN(S(=O)(=O)c3ccccc3)CC2)Oc2ccccc21 do in these assays?
DT40 TDP1 CPT: -18%; TDP1 block: 4%; TDP1 cell noCPT: -7%

What do the screens show for `O=c1[nH]c(N2CCN(c3ccccc3)CC2)nc2c1CCC2`?
RORg inh: 0%; VP16 counter: -6%; DT40 TDP1 CPT: -28%; TDP1 block: 4%; TDP1 cell noCPT: inconclusive

What do the screens show for `O=C(N/N=C(\c1ccccc1)c1cccnc1)C(O)(c1ccccc1)c1ccccc1`?
RORg inh: 7%; VP16 counter: -7%; DT40 TDP1 CPT: inconclusive; TDP1 block: 2%; TDP1 cell noCPT: inconclusive

How did CCOc1ccc(/C=C/C2=NNC(=O)CC2)cc1 do in these assays?
RORg inh: 1%; VP16 counter: 1%[10 µM]; DT40 TDP1 CPT: 3%; TDP1 block: 0%; TDP1 cell noCPT: -3%

What do the screens show for `O=C(Cn1ncc2c(Cl)cccc21)NCc1cccc(Cl)c1`?
DT40 TDP1 CPT: -23%; TDP1 block: 9%; TDP1 cell noCPT: -18%

Results for CCOC(=O)c1c(CSC(=N)N)n(-c2ccccc2)c2cc(Br)c(OC(C)=O)cc12 ?
RORg inh: -25%; VP16 counter: -12%; DT40 TDP1 CPT: inconclusive; TDP1 block: 5%; TDP1 cell noCPT: 18µM*

What do the screens show for `Cc1ccc2nc3n(c(=O)c2c1)-c1ccccc1C(=O)NC3Cc1ccc(O)cc1` (centres undefined)?
TDP1 block: 1%

How did CCCCCn1c(Sc2nc3ccccc3s2)nc2c1c(=O)[nH]c(=O)n2C do in these assays?
RORg inh: 24%; VP16 counter: 3%; DT40 TDP1 CPT: 16µM*; TDP1 block: 4%; TDP1 cell noCPT: inconclusive

What do the screens show for `CCOc1ccc(NCc2cccn2-c2nnc(N3CCC(C(=O)NCCCN4C(C)CCCC4C)CC3)s2)cc1` (centres undefined)?
RORg inh: 10%; VP16 counter: -1%; DT40 TDP1 CPT: inconclusive; TDP1 block: 8%; TDP1 cell noCPT: inconclusive

How did COc1ccc(C(=O)NCCN2CCC(n3c(=O)[nH]c4ccccc43)CC2)cc1F do in these assays?
DT40 TDP1 CPT: -25%; TDP1 cell noCPT: -28%

What do the screens show for `O=C(Nc1nnc(-c2ccco2)o1)c1ccc(Cl)s1`?
RORg inh: 2µM*; VP16 counter: 0.63µM*; DT40 TDP1 CPT: 21µM*; TDP1 block: 5%; TDP1 cell noCPT: 16µM*

What do the screens show for `COc1ccc(CNC(=O)c2ccc(Br)cc2)cc1`?
RORg inh: 13%; VP16 counter: 17%; TDP1 block: 3%

What do the screens show for `Cc1noc(C)c1COc1cccc(C(=O)OCC(=O)NC(=O)c2ccc(OC(F)F)cc2)c1`?
RORg inh: -32%; VP16 counter: -36%; DT40 TDP1 CPT: -29%; TDP1 block: 5%; TDP1 cell noCPT: -8%

What do the screens show for `Cc1ccc2nc(-c3ccccn3)oc2c1`?
RORg inh: 10µM*; VP16 counter: inconclusive; DT40 TDP1 CPT: inconclusive; TDP1 block: 3%; TDP1 cell noCPT: inconclusive

Results for CCOC(=O)c1sc2nc(SCC(=O)N(CC)CC)n(CCCN3CCCC3=O)c(=O)c2c1C ?
RORg inh: 11%; VP16 counter: -4%; DT40 TDP1 CPT: 18µM*; TDP1 block: 5%; TDP1 cell noCPT: -12%

What do the screens show for `CC(=O)C[C@H]1c2cc(F)ccc2S(=O)(=O)N1c1ccc(N(C)C)cc1`?
DT40 TDP1 CPT: 15µM*; TDP1 cell noCPT: 13µM*

Results for Cc1nc2sc(-c3ccccc3)cc2c(=O)[nH]1 ?
RORg inh: inconclusive; VP16 counter: inconclusive; DT40 TDP1 CPT: inconclusive; TDP1 block: -4%; TDP1 cell noCPT: inconclusive

How did CCn1cc(C(=O)NCC(OC)OC)c(=O)c2cc(S(=O)(=O)N3CCOCC3)ccc21 do in these assays?
RORg inh: -16%; VP16 counter: -1%; DT40 TDP1 CPT: -1%; TDP1 block: 3%; TDP1 cell noCPT: -16%

What do the screens show for `COc1ccc(NC(=O)CCS(=O)(=O)c2nc(-c3ccc4c(c3)OCO4)cc(C(F)(F)F)n2)cc1`?
DT40 TDP1 CPT: 6.5µM*; TDP1 block: 9%; TDP1 cell noCPT: 7.3µM*

What do the screens show for `CCSc1nc(-c2ccccc2)nc2c1Cc1c(CO)cnc(C)c1O2`?
DT40 TDP1 CPT: -9%; TDP1 block: 0%; TDP1 cell noCPT: -2%

How did O=C1c2ccccc2C(=O)N1CCCCn1c(=O)oc2ccccc21 do in these assays?
RORg inh: 0%; VP16 counter: 2%; DT40 TDP1 CPT: -9%; TDP1 block: 1%; TDP1 cell noCPT: -2%

How did COc1ccc(N(CC(=O)NCc2ccc(C)cc2)S(=O)(=O)c2ccccc2[N+](=O)[O-])c(OC)c1 do in these assays?
RORg inh: 2%; VP16 counter: -12%; DT40 TDP1 CPT: inconclusive; TDP1 block: 3%; TDP1 cell noCPT: 23µM*

What do the screens show for `Cc1nn(C(C)C(=O)NCCc2cccs2)c(=O)c2nn(-c3ccccc3)c(C)c12` (centres undefined)?
RORg inh: -25%; VP16 counter: -8%; DT40 TDP1 CPT: 10%; TDP1 block: 4%; TDP1 cell noCPT: 4%
